# Data published in PubChem BioAssay (EPA / NIEHS).
# The source made the active and inactive calls. Rule for the calls: active = hit-call score of the fitted dose curve at least 0.9, where 1 is the maximum; inactive = score below 0.9.
# Assay: CCTE_Simmons_MITO_max_resp_rate: CCTE's HepG2 Seahorse XF Respirometric Screening Assay at Maximal Respiratory State [uncoupled], Simmons Lab (AID 2284002)
# Details: actives raise or lower the signal
# Description: CCTE_Simmons_MITO is cell-based, respirometric assay using HepG2 cells and a Seahorse XF Analyzer to measure oxygen consumption rates over four temporal phases spanning a total of 72 minutes: pre-injection (pre-treatment), basal (following test compound injection), maximal (following FCCP uncoupler injection), and inhibited (following rotenone/antimycin A injection)CCTE_Simmons_MITO_max_resp_rate is one of 4 assay components calculated from the CCTE_Simmons_MITO assay. It is designed to make measurements of maximal respiration using a form of respirometric reporter, as detected with […] signals by Seahorse XF96 technology. Data from the assay component CCTE_Simmons_MITO_max_resp_rate was analyzed at the endpoint, CCTE_Simmons_MITO_max_resp_rate_OCR, with bidirectional fitting relative to DMSO as the negative control and baseline of activity. Using a type of respirometric reporter, measures of maximal respiration for gain or loss-of-signal activity can be used to understand cellular oxygen consumption as it relates to cellular respiration. To generalize the intended target to other relatable targets, this assay endpoint is annotated to the mitochondria intended target family, where the subfamily is respiration.
# Test chemicals were administered as a titrated series of 7 concentrations from 125 nM up to 100 uM [final] prior to kinetic endpoint detection at 6 minute intervals [3 min mix followed by 3 minutes measure] for 72 minutes. Three biological replicates of technical singles were run for every chemical concentration tested. Dimethylsulfoxide [DMSO] was used as the vehicle control. The electron transport chain inhibitor fenpyroximate was used as the positive control for decreased basal respiration and was administered as a titrated series of 6 concentrations from 250 nM up to 2.75 uM [final] with technical triplicates for the top concentration only. The uncoupler 2,4-dintirophenol was used as the positive control for increased basal respiration and was administered as a titrated series of 6 concentrations from 938 nM up to 40 uM [final] with technical triplicates for the top concentration only. A Seahorse XF Analzyer is required to measure the response.
Compound,outcome,AC50
COc1ccc2sc(C(=O)Nc3nnn[nH]3)c(OC(C)C)c2c1,inactive,–
CC(C)c1cccc(C(C)C)c1N1C(=O)c2ccc(O)cc2C1=O,–,20.3 µM (active)
Cc1[nH]cnc1C[C@H]1CCc2c(C)c3ccccc3n2C1=O,inactive,–
Cc1ccc(N)cc1O,–,60.5 µM (active)
Cn1c(=O)cc(Oc2ccc(F)cc2F)c2cnc(NCC(C)(C)O)nc21,inactive,–
CCn1nc(Cc2ccccc2)cc1C1CCN(C[C@H]2C[C@H](N(C)[C@@H](C(=O)O)C(C)C)C[C@@H]2c2cccc(F)c2)CC1,inactive,–
Cc1c(-c2cccnc2)c2ccccc2n1CCCCC(=O)O,inactive,–
O=c1[nH]c2ccc(S(=O)CCN3CCC(Cc4ccc(F)cc4)CC3)cc2o1 (configuration not stated),–,35.5 µM (active)
CCOC(=O)c1ccc(C2CCC(NC[C@H](O)COc3ccc(O)c(NS(C)(=O)=O)c3)CC2)cc1 (some centres not stated),inactive,–
CC(C)=CCC/C(C)=C/CO,inactive,–
CCCCCCc1ccc(O)cc1O,–,41.4 µM (active)
CC(C)CC(C)(O)C#CC(C)(O)CC(C)C (configuration not stated),–,37.8 µM (active)
O=C(O)c1cccc(N(Cc2cccnc2)c2ccc(OC(F)F)c(OC(F)F)c2)c1,inactive,–
C=CCCCCCCCCC(=O)O,inactive,–
CC(C)=CCCC(C)=CC=O,inactive,–
O=C(CCCCCCCCc1cccnc1)N1CCC(C=C(c2ccccc2)c2ccccc2)CC1,inactive,–
Nc1cccc(N)c1,inactive,–
COc1cccc(-c2ccc(/C=C\CN3CCCCCC3)cc2Cl)c1,–,65.8 µM (active)
CCOc1cccc(-n2cc(C(=O)N3CCN(c4cc(C(=O)O)c5ccccc5c4)CC3)nc2-c2ccc(C)cc2)c1,inactive,–
CCOC(=O)COc1ccc2c(c1)CC(NCC(O)c1cccc(Cl)c1)CC2 (configuration not stated),–,62.7 µM (active)
COc1ccc(/C=C/S(=O)(=O)NC(=O)c2ccc(C)cc2Cl)cc1,–,15.2 µM (active)
Fc1ccccc1[C@@H](F)COC1CCC(Nc2ncnc3[nH]ncc23)CC1 (some centres not stated),–,13.8 µM (active)
